# Laboratory results: the supplement of paper PMC10105736
# A number with no mark means an inactive call.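 Rule for the calls: active = MAPPIT score above the 99th percentile of random reference set scores in the same batch; inactive = at or below it.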
# B1: sala (protein)
# chain: MKLLIALFALVTAVNAQNGFGQVGQGGYGGQGGFGGFGGIGGQAGFGGQIGFTGQGGVGGQVGIGQGGVHPGQGGFAGQGSPNQYQPGYGSPVGSGHFHGTNPVESGHFHENPHEYPEHHGDHHREHHEHHGHHEHHGHHRH
# B2: grau (protein)
# chain: MDICRLCLRGVSGAQMCLQIFDVDSGESKVAEVLRQHFWFEVLPNDEISKVICNVCWTQVSEFHQFYVSIQEAQVIYATTSKFKQDPEMVNTSWPEEVLMPADVLAVDNDVGAQINVNPLDELDLSQPMSPEDSKVGIKTERQSPDMELLFEDANNEQDEDYEDDEDDDTDDLIVTRSGRKRKRDVAKPAKTKRGTVSVGRKGKEKMVVKRGPPKRIFKMERLPPFCKEDEELIKRYIVMGCELCIFLAEDFDGIREHFKDKHPDERPYIKCCGRKLNKRCLIQEHARRHENPEYIKCKDCGKVFANSSVLRAHWLVHHVPDEECDFQCEDCGKRFSRRNLLELHKGSHVPVNERKFICPQCPKHNAFATEYHMQVHISMQHRKAANICHVCGKKIKDKAVFEKHVRLHFEESGPRIKCPRPDCESWLKDEDNLKQHLRRHNDEGKLFICSECGKSCKNSRALIGHKRYSHSNVIYTCEQCGKTFKKDISLKEHMAQHTGEPLYKCPFCPRTFNSNANMHSHKKKMHPVEWDIWRKTKTGSSQKVLPSAQVAQMFRDDADVAAIANDYSG
# B3: Sras (protein)
# chain: MKNLSETEAEVTMQENVVHESLPQIPVATSVSCCFVLAVLYVGSLYIWSTKHNRDHPTTVKRRFASVSMVMLAAPFFVYFFSSPELLSRVPFPKLLGLRLEGLWQAVVIPYSLTVLLFLGPIFVNMQNESVRSYFDLDYWRGSFGSIIWVRNHVIAPLSEEFVFRACMMPLILQSFSPLVAVFITPLFFGVAHLHHIAERLSLGVELSTALLIGLFQFIYTTLFGFYSAFLFARTGHVMAPILVHAFCNHMGLPDLQDLWQQDLWRRVVAIILYLAGFVGWMFLVPLATDPSIYDNTLYWNA
# B4: sicily (protein)
# chain: MRRLVRNWNCRLLFNAKSGQEIVSHAGIHQEAKTNAIPREKKVIEADKNGYGAKHCMSLVEKYDYENYLCTLLLPRELRRAAFALRAFNVEVSRSVSGHQIEPQIAKMRLKFWHDSIDKCFEPDSQRSYVEDQPVLRELKHTVGSRKLNKVYLRRLVTARERPPTHAFESIRELEEYTEQTFSSLLLLLLEVGGVRDLNADHAASHLGKAQGIATLLRSIPLAGRQQAPCIPLEVLVLHGVSQERIIRSKSDDKGVEDCIFDVASAANTHLKLARQLHDKVPPQVRKIFLSAVATDAYLERLRRANFLLTHKSCVGRDTLLPARLFWKSLLNRF
# B5: bora (protein)
# chain: MYNDEVRTPQALKNRYITNVNGLKCRARRNSHSNSSNSSAASATPTNGGKENGKYSPQMSGNVCTPPPKRLHKVRNPFEGAMADRLHLPLIASPSLFRSRTPQLSSTQFEWNIDEVSQLKPADVEPHETQFHDSPDPEQESKAQLAISAFFKESLIVPSPVDCPLRKQRIILNCSEDNTPISNKSRRMRDCEVQTELTLPPILPKALEDALRPYFQPHLAGRLSGRSKSSGGPDIFNSSMRRKLFDLHNVIVLGEQDTAEPSRSMVGSSPQGKQTMFAGRLSDSASGESSFGCLSPIRNLCGLPPGTPDNGTCSGKRKLLMHELELPSPIAPSEHLSRRLVHSKVEISVTEQHDTLSERTALKFTPDRSSSPMGGGLEHSDCSINQRVRRLRVNSTRQVVIETGDQPLFEETEGEEEEAESEDDEEADAMQLSTVSFNCSSSNSDTPRGHKRHRSAQRKNLSQSFSANLEEEADQTQGGAGSIQPAEPPSVAMPQQGARIPLYRADSGFNETSSTTFAFSQDLPLDVSMACCSTPSTRS
# B6: Shrm (protein)
# chain: MKMRNHKENGNGSEMGESTKSLAKMEPENNNKISVVSVSKLLLKDSNGANSRSSNSNASFSSASVAGSVQDDLPHHNSSSSQLGQQHGSSLDQCGLTQAGLEEYNNRSSSYYDQTAFHHQKQPSYAQSEGYHSYVSSSDSTSATPFLDKLRQESDLLSRQSHHWSENDLSSVCSNSVAPSPIPLLARQSHSHSHSHAHSHSNSHGHSHGHAHSASSSSSSNNNSNGSATNNNNNNSSESTSSTETLKWLGSMSDISEASHATGYSAISESVSSSQRIVHSSRVPTPKRHHSESVLYLHNNEEQGDSSPTASNSSQMMISEEANGEESPPSVQPLRIQHRHSPSYPPVHTSMVLHHFQQQQQQQQDYQHPSRHHTNQSTLSTQSSLLELASPTEKPRSLMGQSHSMGDLQQKNPHQNPMLGRSAGQQHKSSISVTISSSEAVVTIAPQPPAGKPSKLQLSLGKSEALSCSTPNMGEQSPTNSIDSYRSNHRLFPVSTYTEPVHSNTSQYVQHPKPQFSSGLHKSAKLPVITPAGATVQPTWHSVAERINDFERSQLGEPPKFAYLEPTKTHRLSNPALKALQKNAVQSYVERQQQQQKEEQQLLRPHSQSYQACHVERKSLPNNLSPIMVGLPTGSNSASTRDCSSPTPPPPPRRSGSLLPNLLRRSSSASDYAEFRELHQAQGQVKGPSIRNISNAEKISFNDCGMPPPPPPPRGRLAVPTRRTSSATEYAPMRDKLLLQQAAALAHQQHHPQQHRHAQPPHVPPERPPKHPNLRVPSPELPPPPQSELDISYTFDEPLPPPPPPEVLQPRPPPSPNRRNCFAGASTRRTTYEAPPPTAIVAAKVPPLVPKKPTSLQHKHLANGGGGSRKRPHHATPQPILENVASPVAPPPPLLPRARSTAHDNVIASNLESNQQKRSNSKASYLPRQSLEKLNNTDPDHGIYKLTLTSNEDLVAHTKPSYGVTGKLPNNLPDVLPLGVKLHQQPKLQPGSPNGDANVTLRYGSNNNLTGNSPTVAPPPYYGGGQRYSTPVLGQGYGKSSKPVTPQQYTRSQSYDVKHTSAVTMPTMSQSHVDLKQAAHDLETTLEEVLPTATPTPTPTPTPTPPRLSPASSHSDCSLSTSSLECTINPIATPIPKPEAHIFRAEVISTTLNTNPLTTPPKPAMNRQESLRENIEKITQLQSVLMSAHLCDASLLGGYTTPLITSPTASFANEPLMTPPLPPSPPPPLEPEEEEEQEENDVHDKQPEIEELQLMQRSELVLMVNPKPSTTDMACQTDELEDRDTDLEAAREEHQTRTTLQPRQRQPIELDYEQMSRELVKLLPPGDKIADILTPKICKPTSQYVSNLYNPDVPLRLAKRDVGTSTLMRMKSITSSAEIRVVSVELQLAEPSEEPTNLIKQKMDELIKHLNQKIVSLKREQQTISEECSANDRLGQDLFAKLAEKVRPSEASKFRTHVDAVGNITSLLLSLSERLAQTESSLETRQQERGALESKRDLLYEQMEEAQRLKSDIERRGVSIAGLLAKNLSADMCADYDYFINMKAKLIADARDLAVRIKGSEEQLSSLSDALVQSDC
# Columns and labels:
# Assay in all cases: MAPPIT interaction score (arbitrary units); higher = stronger binary interaction signal, active = hit call of the paper
# CG7044 = details: MAPPIT configuration: N-N; pair source set: Lit-BS-16
# aspr = details: MAPPIT configuration: N-N; pair source set: Lit-BS-16
# CG7137 = details: pair source set: Lit-BM-16
# CG7407 = details: MAPPIT configuration: N-C; pair source set: screen_3
# Dpm3 = details: MAPPIT configuration: N-C; pair source set: screen_4
# CG7548 = details: MAPPIT configuration: N-N
# CG7747 = details: MAPPIT configuration: N-N; pair source set: Finley_Y2H
# 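Note: HEK293T cells with Epo stimulation, STAT-responsive firefly luciferase reporter, fold induction versus unstimulated cells divided by the larger fold induction of two negative controls lacking either bait or prey.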
binder,measurement,setting,value
B1,MAPPIT interaction score,CG7044,0.14
same,MAPPIT interaction score,aspr,-0.194
B2,MAPPIT interaction score,CG7137; MAPPIT configuration: N-C,3.33
same,MAPPIT interaction score,CG7137; MAPPIT configuration: N-N,0.66
B3,MAPPIT interaction score,CG7407,-0.229
same,MAPPIT interaction score,Dpm3,0.0475
B4,MAPPIT interaction score,CG7548; pair source set: Finley_Y2H,-0.0114
same,MAPPIT interaction score,CG7548; pair source set: Lit-BS-16,-0.0114
B5,MAPPIT interaction score,CG7747,1.91
B6,MAPPIT interaction score,CG7747,-0.185
